HP1b binding inh: HP1-beta chromodomain-methylated histone interaction inhibition. P83916. AlphaScreen HP1-beta / biotin-H3K9me3 peptide binding. Potency, µM (titrated, usually from 114 µM), for the others: at the highest dose activity change, negative = inhibition, hits mostly inhibitors. 390,000 tested, 0.56% active; further: nearly all actives have a fitted effect of over 70% in size
Target sequence (P83916 whole entry, looked up): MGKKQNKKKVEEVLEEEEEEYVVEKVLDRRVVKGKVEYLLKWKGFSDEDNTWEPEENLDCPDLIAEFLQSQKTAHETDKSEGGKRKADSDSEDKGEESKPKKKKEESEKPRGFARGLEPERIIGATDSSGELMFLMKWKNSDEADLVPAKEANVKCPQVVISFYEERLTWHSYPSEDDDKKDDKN
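Compound inhibition of the preformed complex between 50 nM HP1-beta and 50 nM biotinylated H3K9me3 peptide was read by AlphaScreen. Buffer was PBS pH 7.4 with 0.01% Tween-20. Incubations ran 30 min at room temperature, with 10 ug/mL donor/acceptor beads.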
JMJD2A Tudor: inhibitors of human JMJD2A Tudor domain; O75164; AlphaScreen JMJD2A-Tudor / H3K4me3 peptide binding; Potency, µM (titrated, usually from 114 µM), for the others: top-dose activity change, negative = inhibition, usual class: inhibitors; 390,000 tested, 4.4% active; AID 504339; further: on the % scale 0 is the no-effect control and ±100 the full control effect; nearly all actives have a fitted effect of over 50% in size
GLS inhibitor: inhibitors of human glutaminase (GLS). O94925. Potency, µM (highest dose often 45.5 µM), for inactives: top-dose activity change, negative = inhibition, usual class: inhibitors. GLS enzymatic activity, qHTS titration. AID 624170. 410,000 tested, 0.21% active; further: on the % scale 0 is the no-effect control and ±100 the full control effect
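hKGA in 45 mM KH2PO4 pH 8.2, 0.02% Tween-20 with pin-transferred compounds; 1 mM L-glutamine (stock) plus glutamate oxidase/HRP/Amplex Red coupling added. Fluorescence read initially and after 30 min at RT.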
G9a block: inhibitors of human histone lysine methyltransferase G9a. 350,000 tested, 8.8% active. G9a H3K9 monomethylation, AlphaScreen, 2 h. Q96KQ7. AID 504332. Potency, µM (highest dose often 102 µM), for the others: top-dose activity, negative = inhibition, usual class: inhibitors; further: on the % scale 0 is the no-effect control and ±100 the full control effect; nearly all actives have a fitted effect of over 75% in size
Target sequence (Q96KQ7 913-1193 limits assumed): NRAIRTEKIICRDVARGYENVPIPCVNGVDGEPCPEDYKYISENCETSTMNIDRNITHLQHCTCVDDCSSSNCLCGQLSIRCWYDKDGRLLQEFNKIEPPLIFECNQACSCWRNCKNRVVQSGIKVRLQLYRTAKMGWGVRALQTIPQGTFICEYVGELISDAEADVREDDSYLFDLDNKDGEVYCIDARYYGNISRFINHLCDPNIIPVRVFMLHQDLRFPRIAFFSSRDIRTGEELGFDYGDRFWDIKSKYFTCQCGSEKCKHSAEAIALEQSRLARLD
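Compounds were preincubated with 20 nM G9a for 15 min, after which biotinylated H3K9 peptide (500 nM) and SAM (20 uM) started a 2 h room-temperature reaction. Monomethylated product was quantified by antibody-based AlphaScreen chemiluminescence.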
BAZ2B inh: BAZ2B (human) inhibition | Q9UIF8 | AlphaScreen BAZ2B-H3K14Ac peptide displacement | Potency, µM (highest dose often 114 µM), for the others: top-dose activity change, negative = inhibition, hits mostly inhibitors | AID 504333 | 360,000 tested, 4.4% active; further: on the % scale 0 is the no-effect control and ±100 the full control effect; nearly all actives have a fitted effect of over 60% in size
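Protein-peptide AlphaScreen: BAZ2B 50 nM, b-H3K14Ac 50 nM, 1x PBS pH 7.4 + 0.01% Tween-20. Preincubation 30 min RT; cpd 30 min RT (top 110 uM); beads 20 min RT, light-protected.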
The depositor's hits bear a star; u = inconclusive; x = no result given; [ ] = remark or other dose. The list is not random: actives were taken first. Their share in the collection is about 10%. The call rests on the fitted dose curve; in most records, active means well fitted curve in the direction sought with a large enough effect; inconclusive means small, poorly fitted or top-dose-only effect, or another doubt; inactive means no such curve, though single readings can be large; an effect the other way counts as inactive or inconclusive. Potency means the concentration at half of the fitted maximal effect.

SMILES | HP1b binding inh | JMJD2A Tudor | GLS inhibitor | G9a block | BAZ2B inh
O=C(COC(=O)c1ccccc1OC(F)F)Nc1ccc(N2CCCCC2)cc1 | 5% | -23% | 4% | 7.9µM* | -6%
CCN=C1S/C(=C\c2ccc(Sc3ccc(Cl)cc3)o2)C(=O)N1CC | 163% | 46% | -13% | 148% | 27%
Nc1ccc(Br)c2c1C(=O)c1ccccc1C2=O | u | u | -2% | 4%[0.0925 µM] | 10µM*
CCN(CC)CCNCc1ccc(-c2ccc(Cl)cc2)o1 | -7% | u | 68% | 50µM* | u
CCN(CC)c1ncnc2c1cnn2-c1cc(Cl)ccc1C | 39% | -13% | -27% | -3%[59 µM] | 12%
CCn1c(SCC(=O)O)nnc1-c1ccc2[nH]c(C)c(C)c2c1 | -2% | -36% | 0% | 14µM* | -16%
COC(=O)CSc1cc([N+](=O)[O-])ccc1NC(=O)OC | 34% | -11%[57.1 µM] | -4% | 35µM* | -3%
N#Cc1cccnc1N1CCN(C(=O)c2cccc3c2C(=O)c2ccc(-c4ccc(Cl)c(C(F)(F)F)c4)cc2S3(=O)=O)CC1 | 19% | -24% | -2% | x | x
CSCC[C@H](NS(=O)(=O)c1ccc(C(C)=O)cc1)c1nnc2ccccn12 | 46% | 0% | -12% | 45µM* | 56µM*
COc1ccc(/C=C2\CCC(C3CCCC3)C2=O)cc1 (stereo unspecified) | 4% | -4% | 9% | 16% | 13%
C=CCn1c(CCCOc2ccc(Cl)cc2Cl)n[nH]c1=S | 43% | -2% | -9% | u | -33%
O=c1[nH]c(Cc2ccccc2)nc2scc(-c3ccccc3)c12 | 14% | -12% | 11% | -9% | -20%
CC(C)Nc1nc(NCCOc2ccccc2)c2sccc2n1 | x | x | -11% | x | x
CC(C)c1ccc(S(=O)(=O)/N=C2\C=C(NS(=O)(=O)c3ccccc3)C(=O)c3ccccc32)cc1 | 20µM* | 28µM* | -9% | 6.3µM* | 7.1µM*
COc1cc(OC)cc(C(=O)N2CCN(C3CCN(Cc4ccccc4)CC3)CC2)c1 | u | 1.1µM* | 1% | 2.5µM* | 14µM*
Cc1cccn2c(=O)c(C(=O)NCCc3ccccc3)cnc12 | -3% | -11% | 0% | 9%[59 µM] | 6%
COc1cccc(C(=O)NC(=S)Nc2ccc(N3CCCC3)cc2)c1 | u | 40µM* | 37% | 8.9µM* | 13µM*
COC(=O)c1ccc(CSc2nc3c(c(=O)[nH]2)CCC3)cc1 | 25% | -7% | 13% | -34%[59 µM] | -3%
C(#Cc1ccccc1)CN1CCCCC1 | 7% | -12% | -3% | 19%[0.501 µM] | -3%
CC(C)Cc1nnc(NC(=O)CN2C(=O)NC3(CCCC3)C2=O)s1 | 27% | -6% | -5% | u | 9%
Cc1nc2c(OCc3ccccc3)cccn2c1CC#N | x | x | x | -17%[59 µM] | x
CCCCC(=O)Nc1ccc(OCc2cc(=O)n3ccc(C)cc3n2)cc1 | 32%[57 µM] | 8% | 3% | 18%[59 µM] | 6%
CCOc1cc(/C=N/NS(=O)(=O)c2ccccc2)ccc1OS(=O)(=O)c1ccc(C)cc1 | 26% | -17% | -3% | 11µM* | -11%
C=CCOc1ccc(C2/C(=C(\O)c3ccc4c(c3)OCCO4)C(=O)C(=O)N2CCCN2CCOCC2)cc1 (stereo unspecified) | 13% | -14% | 16% | 50µM* | -24%[57.1 µM]
CC(=O)Nc1ccc(S(=O)(=O)N2C(C)CCCC2C)cc1 (stereo unspecified) | 25% | -13% | -10% | 56µM* | -31%
SMILES | HP1b binding inh | JMJD2A Tudor | GLS inhibitor | G9a block | BAZ2B inh
Oc1cc(CNC2CCCCC2)c(O)cc1CNC1CCCCC1 | 14µM* | 22µM* | u | x | x
CCOC(=O)N1CCN(CCC(=O)c2ccc(OC)cc2)CC1 | 45% | -15% | 0% | 10µM* | 13%
COc1ccc(C(=O)NC(=S)Nc2ccc(CN3CCOCC3)cc2)cc1OC | 12% | u | 23% | u | -30%
CC1=C(C(=O)OCc2ccccc2)C(c2ccc([N+](=O)[O-])cc2)NC(=O)N1CCCCCC(=O)O (stereo unspecified) | 30% | -12% | 9% | u | -6%
O=C(NCc1ccccn1)C1CCN(C2CCN(Cc3cccc(F)c3)CC2)CC1 | x | x | -9% | x | x
O=C(NCc1cccnc1)C1CC(c2ccccc2O)=NO1 (stereo unspecified) | 10% | 50µM* | 3% | 25µM* | u
O=C(Nc1ncccc1O)c1ccc(NS(=O)(=O)c2ccc3[nH]c(=O)[nH]c3c2)cc1 | -4% | -22% | 42% | 71µM* | 79µM*
CCOC(=O)c1cc2c(=O)n3ccccc3nc2n(C(C)C)c1=NC(=O)c1c(-c2ccccc2Cl)noc1C | 46% | 5% | -10% | 0% | x
Cc1c(C)n(Cc2ccc(F)cc2)c2ccc(C(=O)N3CCN(c4ccccn4)CC3)cc12 | -21%[57 µM] | u | 2% | 32µM* | u
CCOC(=O)c1[nH]cnc1C(=O)Nc1ccc(F)cc1 | 38% | -26% | 1% | 45µM* | u
CC(=O)c1cccc(-n2c(CCC(=O)O)ccc2-c2ccccc2)c1 | 16% | -19% | -6% | 40µM* | -24%
COc1ccccc1NC(=O)C1=C(C)Nc2nc(SCc3ccccc3)nn2C1c1cccs1 (stereo unspecified) | 26% | -9% | 8% | u | 0%
Cc1cc(NC(=O)NC2(C(F)(F)F)Oc3ccc(Cl)cc3O2)no1 (stereo unspecified) | -8% | u | 46% | 7.9µM* | -3%
COc1ccc(-c2cc(C(=O)NN)n(-c3ccccc3)n2)cc1 | 20% | -24% | 23% | 43%[59 µM] | -9%
CC(C)Cn1c(C23CC4CC(CC(C4)C2)C3)n[nH]c1=S | 23% | 56µM* | u | 3.2µM* | u
COc1ccc(CN2CCN(Cc3ccc(C)cc3)CC2)c(OC)c1 | u | 3.2µM* | -6% | 50µM* | 22µM*
CC(=O)N1CCN(Cc2nc3cc(NC(=O)COc4cccc(C)c4)ccc3n2C)CC1 | 10% | -21% | 2% | 6.3µM* | u
CCOc1ccc(C(=O)c2nc3c(n2O)CCCC3)cc1 | 17% | -24% | 14% | u | -11%
CCOc1ccccc1C(=O)N/N=C/c1cccc2cccnc12 | 18% | u | 9% | 43%[0.501 µM] | 45µM*
Cn1c(C(=O)NCCN2CCOCC2)cc2c(=O)n(C)c3ccccc3c21 | 52% | -17% | 13% | u | 10%
CC(=O)N1CCc2c(sc3c2c(=O)n(-c2ccccc2C)c(=O)n3CC(=O)Nc2ccccc2)C1 | 2% | -22% | -6% | -2%[59 µM] | -1%
CCOC(=O)c1cc2c(=O)n3ccccc3nc2n(CCOC)c1=NC(=O)c1ccncc1 | 28% | -17% | -18% | -4%[12.7 µM] | 3%

Compound activity: PubChem BioAssay, National Center for Advancing Translational Sciences (NCATS)
